Screens deposited in PubChem BioAssay by National Center for Advancing Translational Sciences (NCATS).
Only some compounds are listed: those with a hit (about 2.9% of all), similar ones and a draw of the others.
B2AR arrestin: recruits beta-arrestin to the human beta2-adrenergic receptor; P07550; Potency, µM (doses to about 46.1 µM), for inactives: at the highest dose activation, most hits filed as activators; beta-arrestin recruitment to beta2AR, cell-based reporter; hit rate 0.02% among 330,000; AID 492947;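 note: potency is the fitted concentration of half-maximal effect; 0% = DMSO controls and full agonism = EC100 isoproterenol or metaproterenol; nearly all actives have a fitted effect of over 65% in size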
D3 antag: antagonists of human D3 dopamine receptor; AID 652054; max response, negative = inhibition, %; D3R cells, DiscoveRx beta-arrestin luminescence, antagonist mode; stronger effect = lower value; hit rate 2.5% among 360,000; in the data active = max response below about -50%; note: % is set by controls: 0 for no effect and ±100 for the full control effect
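Cells plated overnight at 1500 cells/well, then exposed to library compounds with dopamine controls for 90 minutes at 37 degrees C. DiscoveRx reagent added for 30–60 minutes at room temperature; luminescence read, quantitative HTS format.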
D3 ag: activates the human D3 dopamine receptor | P35462 | D3R DiscoveRx beta-arrestin cells, luminescence, 90 min | max activation, % | hit rate 0.58% among 410,000; in the data active = max activation above about 30%; note: 0% is about no effect
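Cells at 1500/well, incubated overnight, then treated with pinned compounds (dopamine as control) for 90 min at 37 degrees C. DiscoveRx reagent added for 30 - 60 minutes at room temperature; luminescence read.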
Integrin act MD: activators of alpha7 integrin expression for muscular dystrophy | Potency, µM (doses to about 38.3 µM), for the others: at the top dose activation, actives largely listed as activators | AID 624291 | hit rate 0.064% among 350,000 | alpha7betagal myoblasts, beta-gal FDG fluorescence, 48 h;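 note: potency is the fitted concentration of half-maximal effect; 100% = response of the positive control SU9516; nearly all actives have a fitted effect of over 60% in size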
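Alpha7betagal+/- myoblasts (passage 13) were plated 16-24 hr, then exposed to compounds (1:260 dilution of DMSO stock) for 48 hours at 37C. After MPER lysis, β-galactosidase reporter activity was read as FDG fluorescence (ex 480/em 540) after 30 minutes.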
IDH1 R132H inh: inhibitors of human mutant IDH1 R132H | IDH1-R132H enzyme, NADPH consumption, diaphorase/resazurin fluorescence | Potency, µM (top dose mostly 76.6 µM), without a hit: at the top dose activity change, negative = inhibition, hits mostly inhibitors | hit rate 0.093% among 390,000; note: potency is the fitted concentration of half-maximal effect; % is set by controls: 0 for no effect and ±100 for the full control effect; nearly all actives have a fitted effect of over 65% in size
Target sequence (O75874 whole entry R132H, stated change not applied): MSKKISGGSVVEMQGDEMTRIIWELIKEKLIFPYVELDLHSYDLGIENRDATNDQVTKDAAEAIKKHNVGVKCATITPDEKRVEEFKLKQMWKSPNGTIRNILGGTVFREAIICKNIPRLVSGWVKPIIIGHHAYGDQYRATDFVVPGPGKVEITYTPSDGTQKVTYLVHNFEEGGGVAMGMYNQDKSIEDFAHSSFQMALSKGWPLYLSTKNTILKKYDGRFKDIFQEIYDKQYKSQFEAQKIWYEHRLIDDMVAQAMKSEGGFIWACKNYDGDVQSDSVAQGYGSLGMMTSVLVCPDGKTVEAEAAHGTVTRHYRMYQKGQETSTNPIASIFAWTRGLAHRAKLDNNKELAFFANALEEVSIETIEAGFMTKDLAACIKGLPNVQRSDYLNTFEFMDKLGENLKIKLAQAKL
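IDH1-R132H (0.5 ug/mL dispensed) in pH 7.5 Tris buffer was preincubated 30 min with compound, then given a substrate mix of 0.016 mM NADPH and 2 mM alpha-KG for 80 min at room temperature; remaining NADPH was read by diaphorase/resazurin fluorescence.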
Numbers without * were called inactive; ? = inconclusive; · = not tested or not shown; ! = not active in a repeat; [ ] = another dose, or the depositor's remark. Unless noted, calls come from the whole dose curve; as a rule, active = well fitted curve in the direction sought with a large enough effect; inconclusive = small, poorly fitted or top-dose-only effect, or another doubt; inactive = no such curve, though single readings can be large; an effect the other way counts as inactive or inconclusive.

SMILES | B2AR arrestin | D3 antag | D3 ag | Integrin act MD | IDH1 R132H inh
CCCCCCc1cc2cc(S(=O)(=O)c3ccc(F)cc3)c(=O)oc2cc1O | 0% | 12 | 49* | 27% | 2%
COc1cc(CNc2ccc3[nH]c(=O)[nH]c3c2)cc(Br)c1OCc1ccc(F)cc1 | 4% | 13 | 33*! | -3% | 10%
O=C(CCC(=O)N1CCOc2ccc(Cl)cc21)NCCCN1CCN(Cc2ccccc2)CC1 | 0% | -60* | -13 | -34% | -1%
COc1ccc(OC)c(CN2CCCCCC2)c1 | 0% | 0 | -9 | 8% | -5%
COC(=O)c1sccc1S(=O)(=O)N(CC(=O)Nc1cc(F)ccc1F)c1ccc(C)c(C)c1 | · | · | 5 | · | 14%
Cc1cc(Nc2ccc(Cl)cc2)n2cnnc2n1 | · | · | 2 | · | 0%
C[C@@H](O)[C@H]1C(=O)N2C(C(=O)O)=C([C@H]3CCCO3)S[C@H]12 | · | · | -2 | · | ·
CCN(CC)CCCNC(=O)C1c2ccccc2C(=O)N(C)C1c1ccc(OC)cc1 (configuration not stated) | 0% | -52* | -4 | -12% | 6%
CCc1nnc(NC(=O)CCC(=O)N2CCN(CCOc3ccc(C)cc3)CC2)s1 | 0% | 0 | 45* | 14% | 4%
Oc1ccc(CN2CCCc3ccccc32)c2cccnc12 | 0% | -22 | 8 | -21% | 2%
CCCCn1c(=O)c2oc3ccccc3c2n(Cc2ccccc2C)c1=O | · | · | 3 | · | -12%
Cc1cc(OCC(=O)NCCO)ccc1Cl | 0% | 28 | 0 | 0% | 3%
O=C(NOCC1CC1)c1ccc(F)c(F)c1Nc1ccc(I)cc1Cl | · | · | -10 | · | ·
CC(C)Oc1ccc(CNC(=O)CCCN2C(=O)c3cccnc3Oc3ccc(Cl)cc32)cc1 | · | · | 6 | · | -11%
Cc1cccc(CNC(=O)CCCN2C(=O)COc3ccc(C)cc32)c1 | · | · | -7 | · | ·
COc1ccc(C2C(C#N)=C(N)Oc3n[nH]c(C)c32)cc1Cn1nnc2ccccc21 (configuration not stated) | -1% | -62* | -1 | -6% | -11%
COc1cccc(CNc2nc3ccccc3n2C)c1O | -1% | -57* | -16 | ? | -6%
COc1cc(OC)c(OC)cc1CN1CCCC(C(=O)c2sccc2C)C1 (configuration not stated) | 0% | -93* | -38 | 5% | -2%
O=C(CNCc1ccc(Cl)cc1)Nc1ccc(C(=O)N2CCCCC2)cc1 | 0% | -2 | -11 | 7% | 3%
COc1ccc(NC(=O)c2noc3c2CSc2ccccc2-3)cc1Cl | · | · | -12 | · | -1%
Cc1ccc(Cl)cc1N1CCN(S(=O)(=O)c2ccc3c(c2)CCN3C(=O)C2CCC2)CC1 | · | · | 7 | · | 0%
Cc1cccc(OCC(=O)Nc2cccc(C(=O)OCc3cc(=O)n4nc(C(C)C)sc4n3)c2)c1 | · | · | 6 | · | 0%
COc1cc(C(=O)OCC(=O)Nc2cccc(S(=O)(=O)N3CCCC3)c2)ccc1OCC(C)C | -1% | 2 | 10 | -28% | -5%
O=C(C1CCCN(S(=O)(=O)c2cccc3nsnc23)C1)N1CCN(c2cccc(Cl)c2)CC1 (configuration not stated) | · | · | 32* | · | -5%
Cc1cc(C)c(NC(=O)OCCN2CCOCC2)c(C)c1 | 0% | -60* | -7 | -51% | 4%
SMILES | B2AR arrestin | D3 antag | D3 ag | Integrin act MD | IDH1 R132H inh
CS(=O)(=O)N1CCc2cc(C(=O)Nc3ccc(Cl)c(C(F)(F)F)c3)ccc21 | · | · | -22 | · | -18%
O=[N+]([O-])c1ccc(CS(=O)c2ccccc2)cc1 (configuration not stated) | · | 5 | -1 | -11% | 2%
C[C@]12CCC(=O)C=C1CC[C@@H]1[C@@H]2[C@@H](O)C[C@@]2(C)[C@H]1CC[C@]2(O)C(=O)COP(=O)(O)O | · | · | 2 | · | ·
Cc1ccc(S(=O)(=O)NCC(Nc2cccc(Cl)c2)c2ccccc2)cc1 (configuration not stated) | · | · | -1 | · | 3%
NC(CS)C(=O)O (configuration not stated) | · | · | -3 | · | ·
COc1ccc(C(=O)NC(=S)Nc2ccc(CN3CCOCC3)cc2)cc1 | -1% | 10 | 12 | -24% | 6%
Cc1cc(Cl)nc(Cl)c1C(=O)NCc1ccc(Cl)cc1 | 0% | 4 | -7 | 4% | 3%
CC(C)(C)NC(=O)c1ccc(Sc2ccccc2)c([N+](=O)[O-])c1 | 0% | -50* | -4 | 0% | 4%
COc1ccc(S(=O)(=O)N(C)C[C@H]2Oc3ccc(NC(=O)NC4CCCCC4)cc3C(=O)N([C@H](C)CO)C[C@@H]2C)cc1 | -1% | 3 | -1 | -9% | -16%
O=S(=O)(c1cnc(Cl)c(Br)c1)N1CCc2ccccc21 | -1% | -53* | -10 | -50% | 3%
O=C(Cn1sc2ccccc2c1=O)Nc1ccc(F)cc1 | · | -78* | -17 | -68% | -4%
N#C/C(=C\c1ccc(N2CCOCC2)o1)C(=O)NC1CCCCC1 | -1% | -5 | -1 | -15% | -14%
COc1ccc(-c2cc(C(F)(F)F)n3nc(C)c(-c4ccccc4)c3n2)cc1OC | · | · | 1 | · | -3%
COc1cccc(C(=O)C2CCCN(Cc3cn[nH]c3C3CCCCC3)C2)c1 (configuration not stated) | 0% | -86* | -16 | 0% | 4%
CCC(O)(CC)C(=O)N/N=C/c1cc(Br)cc(Br)c1O | 0% | -66* | -26 | 0% | 0%
CCC1Oc2ccc(C)cc2N(CC(=O)NCCCN2CCN(Cc3ccccc3)CC2)C1=O (configuration not stated) | 0% | -75* | -30 | -20% | -2%
CC1CCCN(CCCNC(=O)c2cc3c(Cl)nc4ccccc4c3s2)C1 (configuration not stated) | 1% | -65* | -13 | -27% | 10%
Cc1cc2c(cc1C)-n1nnnc1C(N1CCCNCC1)C(=O)N2 (configuration not stated) | · | 0 | -6 | · | ·
C=CCn1c(SCC(=O)c2cc(C)n(C(C)COC)c2C)nc2sc(C)c(C)c2c1=O (configuration not stated) | 0% | 20 | 60* | -37% | 0%
Cc1nn(Cc2cccc(C(=O)NC3CCCCC3)c2)c(C)c1Cl | 0% | -51* | -1 | -12% | 0%
CC(=O)N1CCC(C(=O)c2ccc(Cl)cc2)CC1 | 0% | 21 | -4 | 2% | -5%
